Data reported in the supplement of paper PMC8728848.
This is one part of a sample in which the strongest signals are shown more often than they occur.

Key:
Assay in all cases: glycan array binding signal (z-score within array); higher = stronger binding
Conditions in all cases: glycan notation: IUPAC condensed, linker removed
[1] = target: Fuc(a1-2)Gal(b1-3)GalNAc(b1-3)Gal(a1-4)Gal(b1-4)Glc
Procedure, shortened: (§1)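 Columns mapping to the same glycan were averaged after glycan names were converted to IUPAC-condensed notation. The data come from 3228 arrays in the Consortium for Functional Glycomics database, limited to those with an available protein sequence. Binding is reported as a within-array Z-score averaged across arrays of one protein sequence and across linkers.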

[2] = target: Fuc(a1-2)Gal(b1-3)[Fuc(a1-4)]GlcNAc(b1-2)Man(a1-3)[Fuc(a1-2)Gal(b1-3)[Fuc(a1-4)]GlcNAc(b1-2)Man(a1-6)]Man(b1-4)GlcNAc(b1-4)[Fuc(a1-6)]GlcNAc(b1-4)[Fuc(a1-6)]GlcNAc
Procedure, shortened: as §1

[3] = target: Fuc(a1-2)Gal(b1-4)GlcNAc(b1-3)[Fuc(a1-3)[Gal(b1-4)]GlcNAc(b1-6)]Gal(b1-4)Glc
Procedure, shortened: as §1

[4] = target: Fuc(a1-2)Gal(b1-4)GlcNAc(b1-6)GalNAc
Procedure, shortened: as §1

[5] = target: Fuc(a1-2)Gal(b1-4)[Fuc(a1-3)]GlcNAc
Procedure, shortened: as §1

[6] = target: Fuc(a1-2)Gal(b1-4)[Fuc(a1-3)]GlcNAc(b1-3)Gal(b1-4)[Fuc(a1-3)]GlcNAc(b1-3)Gal(b1-4)[Fuc(a1-3)]GlcNAc
Procedure, shortened: as §1

[7] = target: Fuc(a1-2)[Gal(a1-3)]Gal(b1-3)GalNAc(b1-3)Gal(a1-4)Gal(b1-4)Glc
Procedure, shortened: as §1

[8] = target: Fuc(a1-2)[Gal(a1-3)]Gal(b1-3)GlcNAc(b1-2)Man(a1-3)[Fuc(a1-2)[Gal(a1-3)]Gal(b1-3)GlcNAc(b1-2)Man(a1-6)]Man(b1-4)GlcNAc(b1-4)GlcNAc
Procedure, shortened: as §1

[9] = target: Fuc(a1-2)[GalNAc(a1-3)]Gal(b1-4)Glc
Procedure, shortened: as §1

[10] = target: Fuc(a1-2)[GalNAc(a1-3)]Gal(b1-4)GlcNAc
Procedure, shortened: as §1

[11] = target: Fuc(a1-3)[Gal(b1-4)]GlcNAc(b1-3)Gal(b1-4)[Fuc(a1-3)]GlcNAc
Procedure, shortened: as §1

[12] = target: Fuc(a1-3)[Gal(b1-4)]GlcNAc(b1-4)Gal(b1-4)[Fuc(a1-3)]GlcNAc(b1-4)Gal(b1-4)[Fuc(a1-3)]GlcNAc
Procedure, shortened: as §1

[13] = target: Fuc(a1-3)[Gal(b1-4)]GlcNAc(b1-6)[Gal(b1-3)GlcNAc(b1-3)]Gal(b1-4)Glc
Procedure, shortened: as §1

[14] = target: Fuc(a1-3)[Gal(b1-4)]GlcNAc(b1-6)[Neu5Ac(a2-3)Gal(b1-3)]GalNAc
Procedure, shortened: as §1

[15] = target: Gal(a1-3)Gal(b1-3)GlcNAc(b1-2)Man
Procedure, shortened: as §1

[16] = target: Gal(a1-3)Gal(b1-3)GlcNAc(b1-3)GalNAc
Procedure, shortened: as §1

[17] = target: Gal(a1-3)Gal(b1-4)[Fuc(a1-3)]GlcNAc
Procedure, shortened: as §1

[18] = target: Gal(a1-4)Gal(b1-3)GlcNAc(b1-2)Man(a1-3)[Gal(a1-4)Gal(b1-3)GlcNAc(b1-2)Man(a1-6)]Man(b1-4)GlcNAc(b1-4)GlcNAc
Procedure, shortened: as §1

Gal(b1-2)Gal = target: Gal(b1-2)Gal
Procedure, shortened: as §1

[19] = target: Gal(b1-3)GlcNAc(b1-3)GalNAc
Procedure, shortened: as §1

[20] = target: Gal(b1-3)GlcNAc(b1-6)GalNAc
Procedure, shortened: as §1

[21] = target: Gal(b1-3)[Fuc(a1-4)]GlcNAc
Procedure, shortened: as §1

[22] = target: Gal(b1-3)[Neu5Ac(a2-6)]GlcNAc(b1-6)Gal(b1-4)Glc
Procedure, shortened: as §1

[23] = target: Gal(b1-4)GalNAc(a1-3)[Fuc(a1-2)]Gal(b1-4)GlcNAc
Procedure, shortened: as §1

[24] = target: Gal(b1-4)GlcNAc(b1-2)Man(a1-3)[GlcNAc(b1-2)Man(a1-6)]Man(b1-4)GlcNAc(b1-4)GlcNAc
Procedure, shortened: as §1

[25] = target: Gal(b1-4)GlcNAc(b1-2)Man(a1-6)[Man(a1-3)]Man(b1-4)GlcNAc(b1-4)GlcNAc
Procedure, shortened: as §1

[26] = target: Gal(b1-4)GlcNAc(b1-2)[Gal(b1-4)GlcNAc(b1-6)]Man(a1-6)[Gal(b1-4)GlcNAc(b1-2)Man(a1-3)]Man(b1-4)GlcNAc(b1-4)GlcNAc
Procedure, shortened: as §1

[27] = target: Gal(b1-4)GlcNAc(b1-3)Gal(b1-4)GlcNAc(b1-2)Man(a1-3)[Gal(b1-4)GlcNAc(b1-3)Gal(b1-4)GlcNAc(b1-2)Man(a1-6)]Man(b1-4)GlcNAc(b1-4)[Fuc(a1-6)]GlcNAc
Procedure, shortened: as §1

[28] = target: Gal(b1-4)GlcNAc(b1-3)Gal(b1-4)GlcNAc(b1-6)[Gal(b1-3)]GalNAc
Procedure, shortened: as §1

GalNAc(b1-3)GlcNAc = target: GalNAc(b1-3)GlcNAc
Procedure, shortened: as §1

GalNAc3S(b1-4)GlcNAc3S = target: GalNAc3S(b1-4)GlcNAc3S
Procedure, shortened: as §1

[29] = target: GlcNAc(b1-2)Gal(b1-3)GalNAc
Procedure, shortened: as §1

[30] = target: GlcNAc(b1-2)Man(a1-3)[GlcNAc(b1-2)Man(a1-6)]Man(b1-4)GlcNAc(b1-4)GlcNAc
Procedure, shortened: as §1

[31] = target: GlcNAc(b1-2)[GlcNAc(b1-4)]Man(a1-3)[GlcNAc(b1-2)Man(a1-6)]Man(b1-4)GlcNAc(b1-4)GlcNAc
Procedure, shortened: as §1

[32] = target: GlcNAc(b1-3)Gal(b1-4)GlcNAc
Procedure, shortened: as §1

[33] = target: GlcNAc(b1-3)Gal(b1-4)GlcNAc(b1-3)Gal(b1-4)GlcNAc(b1-2)Man(a1-3)[GlcNAc(b1-3)Gal(b1-4)GlcNAc(b1-3)Gal(b1-4)GlcNAc(b1-2)Man(a1-6)]Man(b1-4)GlcNAc(b1-4)GlcNAc
Procedure, shortened: as §1

[34] = target: GlcNAc(b1-3)Gal(b1-4)GlcNAc(b1-6)[GlcNAc(b1-3)Gal(b1-3)]GalNAc
Procedure, shortened: as §1

Kdn(a2-3)Gal(b1-3)GalNAc = target: Kdn(a2-3)Gal(b1-3)GalNAc
Procedure, shortened: as §1

Kdn(a2-3)Gal(b1-3)GlcNAc = target: Kdn(a2-3)Gal(b1-3)GlcNAc
Procedure, shortened: as §1

[35] = target: Man(a1-2)Man(a1-3)[Man(a1-6)]Man(a1-6)[Man(a1-2)Man(a1-3)]Man(b1-4)GlcNAc(b1-4)GlcNAc
Procedure, shortened: as §1

[36] = target: Man(a1-2)Man(a1-6)[Man(a1-3)]Man(a1-6)[Man(a1-2)Man(a1-2)Man(a1-3)]Man(b1-4)GlcNAc(b1-4)GlcNAc
Procedure, shortened: as §1

[37] = target: Man(a1-3)[Man(a1-6)]Man(a1-6)[Man(a1-2)Man(a1-3)]Man(b1-4)GlcNAc(b1-4)GlcNAc
Procedure, shortened: as §1

[38] = target: Man(a1-3)[Man(a1-6)]Man(a1-6)[Man(a1-3)]Man(b1-4)GlcNAc(b1-4)GlcNAc
Procedure, shortened: as §1

[39] = target: Man(a1-3)[Man(a1-6)]Man(b1-4)GlcNAc(b1-4)GlcNAc
Procedure, shortened: as §1

[40] = target: Man(a1-3)[Man(a1-6)]Man(b1-4)GlcNAc(b1-4)[Fuc(a1-6)]GlcNAc
Procedure, shortened: as §1

[41] = target: Neu5Ac(a2-3)Gal(b1-3)GlcNAc(b1-2)Man
Procedure, shortened: as §1

[42] = target: Neu5Ac(a2-3)Gal(b1-3)GlcNAc(b1-3)GalNAc
Procedure, shortened: as §1

[43] = target: Neu5Ac(a2-3)Gal(b1-3)GlcNAc(b1-4)Gal(b1-4)Glc
Procedure, shortened: as §1

[44] = target: Neu5Ac(a2-3)Gal(b1-4)GlcNAc(b1-3)Gal
Procedure, shortened: as §1

[45] = target: Neu5Ac(a2-3)Gal(b1-4)[Fuc(a1-3)]GlcNAc(b1-3)Gal
Procedure, shortened: as §1

[46] = target: Neu5Ac(a2-3)Gal(b1-4)[Fuc(a1-3)]GlcNAc(b1-3)GalNAc
Procedure, shortened: as §1

[47] = target: Neu5Ac(a2-3)[GalNAc(b1-4)]Gal(b1-4)GlcNAc
Procedure, shortened: as §1

Neu5Ac(a2-6)Gal(b1-4)Glc = target: Neu5Ac(a2-6)Gal(b1-4)Glc
Procedure, shortened: as §1

[48] = target: Neu5Ac(a2-6)Gal(b1-4)GlcNAc(b1-2)Man(a1-6)[Man(a1-3)]Man(b1-4)GlcNAc(b1-4)GlcNAc
Procedure, shortened: as §1

[49] = target: Neu5Ac(a2-8)Neu5Ac(a2-3)Gal(b1-3)GalNAc(b1-4)[Neu5Ac(a2-3)]Gal(b1-4)Glc
Procedure, shortened: as §1

B1: OrysaEULS2 (Oryza sativa) (protein)
chain: MVYCRANPNYAMTARNGAVVLAPANPKDEYQHWIKDMRWSTSIKDEEGYPAFALVNKATGQAIKHSLGQSHPVRLVPYNPEVMDESVLWTESRDVGNGFRCIRMVNNIYLNFDAFHGDKYHGGVRDGTDIVLWKWCEGDNQRWKIQPYYILEQKLISEEDLNSAVDHHHHHH
[1]
  glycan array binding signal (z-score): -0.184
[2]
  glycan array binding signal (z-score): -0.187
[3]
  glycan array binding signal (z-score): -0.276
[4]
  glycan array binding signal (z-score): -0.163
[5]
  glycan array binding signal (z-score): -0.191
[6]
  glycan array binding signal (z-score): -0.194
[7]
  glycan array binding signal (z-score): -0.248
[8]
  glycan array binding signal (z-score): -0.081
[9]
  glycan array binding signal (z-score): -0.205
[10]
  glycan array binding signal (z-score): -0.2
[11]
  glycan array binding signal (z-score): -0.27
[12]
  glycan array binding signal (z-score): -0.163
[13]
  glycan array binding signal (z-score): -0.183
[14]
  glycan array binding signal (z-score): -0.16
[15]
  glycan array binding signal (z-score): -0.28
[16]
  glycan array binding signal (z-score): -0.176
[17]
  glycan array binding signal (z-score): -0.216
[18]
  glycan array binding signal (z-score): 2.38
Gal(b1-2)Gal
  glycan array binding signal (z-score): -0.142
[19]
  glycan array binding signal (z-score): -0.179
[20]
  glycan array binding signal (z-score): -0.218
[21]
  glycan array binding signal (z-score): -0.191
[22]
  glycan array binding signal (z-score): -0.179
[23]
  glycan array binding signal (z-score): -0.199
[24]
  glycan array binding signal (z-score): 1.37
[25]
  glycan array binding signal (z-score): 5.65
[26]
  glycan array binding signal (z-score): 1.53
[27]
  glycan array binding signal (z-score): 0.18
[28]
  glycan array binding signal (z-score): -0.172
GalNAc(b1-3)GlcNAc
  glycan array binding signal (z-score): -0.242
GalNAc3S(b1-4)GlcNAc3S
  glycan array binding signal (z-score): -0.189
[29]
  glycan array binding signal (z-score): -0.206
[30]
  glycan array binding signal (z-score): 3.13
[31]
  glycan array binding signal (z-score): -0.179
[32]
  glycan array binding signal (z-score): -0.186
[33]
  glycan array binding signal (z-score): 0.555
[34]
  glycan array binding signal (z-score): -0.224
Kdn(a2-3)Gal(b1-3)GalNAc
  glycan array binding signal (z-score): -0.167
Kdn(a2-3)Gal(b1-3)GlcNAc
  glycan array binding signal (z-score): -0.204
[35]
  glycan array binding signal (z-score): 1.35
[36]
  glycan array binding signal (z-score): 1.51
[37]
  glycan array binding signal (z-score): 4.8
[38]
  glycan array binding signal (z-score): 4.45
[39]
  glycan array binding signal (z-score): 12.5
[40]
  glycan array binding signal (z-score): 1.44
[41]
  glycan array binding signal (z-score): -0.31
[42]
  glycan array binding signal (z-score): -0.195
[43]
  glycan array binding signal (z-score): -0.24
[44]
  glycan array binding signal (z-score): -0.196
[45]
  glycan array binding signal (z-score): -0.179
[46]
  glycan array binding signal (z-score): -0.145
[47]
  glycan array binding signal (z-score): -0.207
Neu5Ac(a2-6)Gal(b1-4)Glc
  glycan array binding signal (z-score): -0.21
[48]
  glycan array binding signal (z-score): 3.61
[49]
  glycan array binding signal (z-score): -0.153
